Measurements: PubChem BioAssay (NCI)
The panel holds about 83,000 compounds, 20% with a hit somewhere; the sample as a whole holds those more often.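 A percent growth of 40 corresponds to 60% growth inhibition; 0 means no net growth; -100 means all cells died. Active threshold: below 10.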 The source made the active and inactive calls.

Columns and labels:
Test in all cases: NCI-60 one-dose screen, 48 h (100 = growth as untreated, 0 = no growth, -100 = all killed)
Conditions in all cases: 10 µM unless noted
NCI-H23 lung = test system: NCI-H23 lung
NCI-H226 lung = test system: NCI-H226 lung
NCI-H322M lung = test system: NCI-H322M lung
HOP-62 NSCLC = test system: HOP-62 NSCLC
NCI-H460 lung = test system: NCI-H460 lung
HOP-92 NSCLC = test system: HOP-92 NSCLC
NCI-H522 lung = test system: NCI-H522 lung
A549/ATCC NSCLC = test system: A549/ATCC NSCLC
786-0 renal = test system: 786-0 renal
COLO 205 colon = test system: COLO 205 colon
DU-145 prostate = test system: DU-145 prostate
K-562 leukemia = test system: K-562 leukemia
MALME-3M melanoma = test system: MALME-3M melanoma
MDA-MB-231 breast = test system: MDA-MB-231 breast
RXF 393 renal = test system: RXF 393 renal
SF-268 CNS = test system: SF-268 CNS
SF-295 CNS = test system: SF-295 CNS
SF-539 CNS = test system: SF-539 CNS
UACC-257 melanoma = test system: UACC-257 melanoma
M14 melanoma = test system: M14 melanoma

Measured: growth

Nc1ccc(N(O)/C=C2\C=CC=CC2=O)cc1N
inactive: NCI-H23 lung 82.7% | NCI-H226 lung 103% | NCI-H322M lung 110% | HOP-62 NSCLC 95.7% | NCI-H460 lung 119% | HOP-92 NSCLC 91.3% | NCI-H522 lung 72.7% | A549/ATCC NSCLC 94.4% | 786-0 renal 92.3% | COLO 205 colon 114% | DU-145 prostate 121% | K-562 leukemia 93.5% | MALME-3M melanoma 101% | MDA-MB-231 breast 85.9% | RXF 393 renal 98.2% | SF-268 CNS 107% | SF-295 CNS 112% | SF-539 CNS 101% | UACC-257 melanoma 98.7% | M14 melanoma 101%

Cc1ccc(-c2nc3ccccc3c(=O)n2/N=C/c2cccc3ccccc23)cc1
inactive: NCI-H23 lung 77.6% | NCI-H226 lung 79.2% | NCI-H322M lung 54.7% | HOP-62 NSCLC 83.1% | NCI-H460 lung 69.1% | HOP-92 NSCLC 74.2% | NCI-H522 lung 53.4% | A549/ATCC NSCLC 80.1% | 786-0 renal 87.3% | COLO 205 colon 73.8% | DU-145 prostate 96.9% | K-562 leukemia 65.5% | MALME-3M melanoma 68.6% | MDA-MB-231 breast 66.8% | RXF 393 renal 91.8% | SF-268 CNS 74.1% | SF-295 CNS 66.8% | SF-539 CNS 96.5% | UACC-257 melanoma 86.4% | M14 melanoma 67.5%

N#Cc1c(NN)n(C2OC(CO)C(O)C2O)c2ncnc(N)c12 (stereo not given)
inactive: NCI-H226 lung 25.7% | 786-0 renal 26.1% | MDA-MB-231 breast 15.2% | SF-268 CNS 15.1% | SF-295 CNS 56.9%
active: NCI-H23 lung 2.93% | NCI-H322M lung -19.8% | HOP-62 NSCLC -0.156% | NCI-H460 lung -13.4% | HOP-92 NSCLC -18.9% | NCI-H522 lung -57% | A549/ATCC NSCLC 6.43% | COLO 205 colon -32.7% | DU-145 prostate -0.273% | K-562 leukemia -46.1% | MALME-3M melanoma -9.07% | RXF 393 renal -53.1% | SF-539 CNS -5.9% | UACC-257 melanoma -26.3% | M14 melanoma -18.3%

O=c1cc(N2CCOCC2)oc2c(-c3ccc4c(c3)OCCO4)csc12
inactive: NCI-H23 lung 31.9% | NCI-H226 lung 11.6% | NCI-H322M lung 19.8% | HOP-62 NSCLC 15.5% | NCI-H460 lung 22% | HOP-92 NSCLC 11.9% | NCI-H522 lung 28.8% | A549/ATCC NSCLC 12.9% | DU-145 prostate 22.8% | K-562 leukemia 25.6% | MDA-MB-231 breast 20.3% | SF-268 CNS 29.8% | UACC-257 melanoma 18.6% | M14 melanoma 12.3%
active: 786-0 renal 9.88% | COLO 205 colon 5.88% | MALME-3M melanoma -3.44% | RXF 393 renal -22.5% | SF-295 CNS 0.878% | SF-539 CNS 3.65%

COc1ccc(Nc2ncnc3c2sc2nc(C)cc(C)c23)cc1
inactive: NCI-H23 lung 111% | NCI-H226 lung 103% | NCI-H322M lung 102% | HOP-62 NSCLC 107% | NCI-H460 lung 97.9% | HOP-92 NSCLC 130% | NCI-H522 lung 99.9% | A549/ATCC NSCLC 96% | 786-0 renal 93.9% | COLO 205 colon 111% | DU-145 prostate 102% | K-562 leukemia 101% | MALME-3M melanoma 94.5% | MDA-MB-231 breast 102% | RXF 393 renal 104% | SF-268 CNS 94.3% | SF-295 CNS 112% | SF-539 CNS 94.6% | UACC-257 melanoma 93.2% | M14 melanoma 102%

FC(F)(F)c1ccc(/C=N/Nc2nnc3n2N=C(c2ccc(Cl)cc2)CS3)cc1
inactive: NCI-H23 lung 64.8% | NCI-H226 lung 20.7% | NCI-H322M lung 60.9% | HOP-62 NSCLC 16.4% | NCI-H460 lung 43.9% | NCI-H522 lung 58.1% | A549/ATCC NSCLC 51.7% | 786-0 renal 27.6% | COLO 205 colon 89.3% | DU-145 prostate 53.7% | K-562 leukemia 80.9% | MALME-3M melanoma 16.3% | MDA-MB-231 breast 56.2% | SF-268 CNS 36.8% | SF-295 CNS 47.6% | SF-539 CNS 54.8% | UACC-257 melanoma 46.9% | M14 melanoma 74.4%
active: HOP-92 NSCLC 3.52% | RXF 393 renal 3.04%

COc1cc2nccc(Oc3ccc(NC(=O)C4(C(=O)Nc5ccc(F)cc5)CC4)cc3)c2cc1O
active: K-562 leukemia 9.3%
inactive: NCI-H23 lung 57.4% | NCI-H226 lung 67.1% | NCI-H322M lung 87.7% | HOP-62 NSCLC 57.6% | NCI-H460 lung 48.1% | HOP-92 NSCLC 33.4% | NCI-H522 lung 68% | A549/ATCC NSCLC 56.4% | 786-0 renal 96.2% | COLO 205 colon 91% | DU-145 prostate 77.7% | MALME-3M melanoma 64% | MDA-MB-231 breast 71% | RXF 393 renal 58.5% | SF-268 CNS 65.8% | SF-295 CNS 35.2% | SF-539 CNS 24.5% | UACC-257 melanoma 71.5% | M14 melanoma 49.5%

COc1ccc(NC(=O)/C=C/c2ccc(NC(=O)N3CCCC3)cc2)cn1
inactive: NCI-H23 lung 105% | NCI-H226 lung 96.6% | NCI-H322M lung 106% | HOP-62 NSCLC 104% | NCI-H460 lung 105% | HOP-92 NSCLC 103% | NCI-H522 lung 95.9% | A549/ATCC NSCLC 100% | 786-0 renal 109% | COLO 205 colon 112% | DU-145 prostate 106% | K-562 leukemia 99.4% | MALME-3M melanoma 96.8% | MDA-MB-231 breast 97.5% | RXF 393 renal 109% | SF-268 CNS 101% | SF-295 CNS 99.8% | SF-539 CNS 97% | UACC-257 melanoma 103% | M14 melanoma 103%
